Laboratory results reported in paper PMC9911399, “Two distinct binding modes provide the RNA-binding protein RbFox with extraordinary sequence specificity”.
Numbering of substitutions follows the chain as printed; changes in the protein carry UniProt numbers. In all, about 16,000 sequences were measured (“ka relative to ugcaugu”: median about 0.096, highest 2% from about 0.35 on). Many of the other results were omitted from the sample, so the highest values are more common in it than they were.

T1: RBFOX1 RRM RbFoxmut (Fox-RRM*) (Homo sapiens, UniProt Q9NWB1 109-208, R118D;E147R;N151S;E152T)
T1 sequence: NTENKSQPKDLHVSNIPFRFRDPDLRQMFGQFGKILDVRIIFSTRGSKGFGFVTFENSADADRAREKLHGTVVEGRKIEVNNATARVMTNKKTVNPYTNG

B1: UCAGUGG (DNA:RNA)
RNA: GGGAGACCGGAAUUCAGAUUGUCCUCAGUGGUUAAAUCCCGUCGUAGCCACCA
DNA 1: CAATCTGAATTCCGGTCTCCC
DNA 2: TGGTGGCTACGACGGGATT
B2: AGUUGAG (DNA:RNA)
RNA: B1 RNA with U25A, C26G, A27U, G28U, U29G, G30A
DNA 1: CAATCTGAATTCCGGTCTCCC
DNA 2: TGGTGGCTACGACGGGATT
B3: AUAGCCG (DNA:RNA)
RNA: B1 RNA with U25A, C26U, U29C, G30C
DNA 1: CAATCTGAATTCCGGTCTCCC
DNA 2: TGGTGGCTACGACGGGATT
B4: AAGUGAG (DNA:RNA)
RNA: B1 RNA with U25A, C26A, A27G, G28U, U29G, G30A
DNA 1: CAATCTGAATTCCGGTCTCCC
DNA 2: TGGTGGCTACGACGGGATT
B5: UGCAUUA (DNA:RNA)
RNA: B1 RNA with C26G, A27C, G28A, G30U, G31A
DNA 1: CAATCTGAATTCCGGTCTCCC
DNA 2: TGGTGGCTACGACGGGATT
B6: UGCAUGA (DNA:RNA)
RNA: B1 RNA with C26G, A27C, G28A, G31A
DNA 1: CAATCTGAATTCCGGTCTCCC
DNA 2: TGGTGGCTACGACGGGATT
B7: UGCGUGG (DNA:RNA)
RNA: B1 RNA with C26G, A27C
DNA 1: CAATCTGAATTCCGGTCTCCC
DNA 2: TGGTGGCTACGACGGGATT
B8: UGCGUCA (DNA:RNA)
RNA: B1 RNA with C26G, A27C, G30C, G31A
DNA 1: CAATCTGAATTCCGGTCTCCC
DNA 2: TGGTGGCTACGACGGGATT
B9: UCCUGCA (DNA:RNA)
RNA: B1 RNA with A27C, G28U, U29G, G30C, G31A
DNA 1: CAATCTGAATTCCGGTCTCCC
DNA 2: TGGTGGCTACGACGGGATT
B10: UGCAUAA (DNA:RNA)
RNA: B1 RNA with C26G, A27C, G28A, G30A, G31A
DNA 1: CAATCTGAATTCCGGTCTCCC
DNA 2: TGGTGGCTACGACGGGATT
B11: UGCAUGG (DNA:RNA)
RNA: B1 RNA with C26G, A27C, G28A
DNA 1: CAATCTGAATTCCGGTCTCCC
DNA 2: TGGTGGCTACGACGGGATT
B12: UGCCUGG (DNA:RNA)
RNA: B1 RNA with C26G, A27C, G28C
DNA 1: CAATCTGAATTCCGGTCTCCC
DNA 2: TGGTGGCTACGACGGGATT
B13: UGCAUCA (DNA:RNA)
RNA: B1 RNA with C26G, A27C, G28A, G30C, G31A
DNA 1: CAATCTGAATTCCGGTCTCCC
DNA 2: TGGTGGCTACGACGGGATT
B14: GCCAUCG (DNA:RNA)
RNA: B1 RNA with U25G, A27C, G28A, G30C
DNA 1: CAATCTGAATTCCGGTCTCCC
DNA 2: TGGTGGCTACGACGGGATT
B15: GUCAUAC (DNA:RNA)
RNA: B1 RNA with U25G, C26U, A27C, G28A, G30A, G31C
DNA 1: CAATCTGAATTCCGGTCTCCC
DNA 2: TGGTGGCTACGACGGGATT
B16: AUUUCGA (DNA:RNA)
RNA: B1 RNA with U25A, C26U, A27U, G28U, U29C, G31A
DNA 1: CAATCTGAATTCCGGTCTCCC
DNA 2: TGGTGGCTACGACGGGATT
B17: AAACAAG (DNA:RNA)
RNA: B1 RNA with U25A, C26A, G28C, U29A, G30A
DNA 1: CAATCTGAATTCCGGTCTCCC
DNA 2: TGGTGGCTACGACGGGATT
B18: UAAUACC (DNA:RNA)
RNA: B1 RNA with C26A, G28U, U29A, G30C, G31C
DNA 1: CAATCTGAATTCCGGTCTCCC
DNA 2: TGGTGGCTACGACGGGATT
B19: AGCUAUA (DNA:RNA)
RNA: GGGAGACCGGAAUUCAGAUUGUCCAGCUAUAUUAAAUCCCGUCGUAGCCACCA
DNA 1: CAATCTGAATTCCGGTCTCCC
DNA 2: TGGTGGCTACGACGGGATT
B20: AGUGGCA (DNA:RNA)
RNA: B19 RNA with C27U, U28G, A29G, U30C
DNA 1: CAATCTGAATTCCGGTCTCCC
DNA 2: TGGTGGCTACGACGGGATT
B21: CAAAUUG (DNA:RNA)
RNA: B1 RNA with U25C, C26A, G28A, G30U
DNA 1: CAATCTGAATTCCGGTCTCCC
DNA 2: TGGTGGCTACGACGGGATT
B22: GGGUGUG (DNA:RNA)
RNA: B19 RNA with A25G, C27G, A29G, A31G
DNA 1: CAATCTGAATTCCGGTCTCCC
DNA 2: TGGTGGCTACGACGGGATT
B23: GGGGGUG (DNA:RNA)
RNA: B19 RNA with A25G, C27G, U28G, A29G, A31G
DNA 1: CAATCTGAATTCCGGTCTCCC
DNA 2: TGGTGGCTACGACGGGATT
B24: GGGUGUC (DNA:RNA)
RNA: B19 RNA with A25G, C27G, A29G, A31C
DNA 1: CAATCTGAATTCCGGTCTCCC
DNA 2: TGGTGGCTACGACGGGATT
B25: GCGGGUG (DNA:RNA)
RNA: B1 RNA with U25G, A27G, U29G, G30U
DNA 1: CAATCTGAATTCCGGTCTCCC
DNA 2: TGGTGGCTACGACGGGATT
B26: GGGGGUC (DNA:RNA)
RNA: B19 RNA with A25G, C27G, U28G, A29G, A31C
DNA 1: CAATCTGAATTCCGGTCTCCC
DNA 2: TGGTGGCTACGACGGGATT
B27: CCGGGUG (DNA:RNA)
RNA: B1 RNA with U25C, A27G, U29G, G30U
DNA 1: CAATCTGAATTCCGGTCTCCC
DNA 2: TGGTGGCTACGACGGGATT
B28: GGUCUGG (DNA:RNA)
RNA: B1 RNA with U25G, C26G, A27U, G28C
DNA 1: CAATCTGAATTCCGGTCTCCC
DNA 2: TGGTGGCTACGACGGGATT
B29: ACUUCCA (DNA:RNA)
RNA: B19 RNA with G26C, C27U, A29C, U30C
DNA 1: CAATCTGAATTCCGGTCTCCC
DNA 2: TGGTGGCTACGACGGGATT
B30: CCAGGGC (DNA:RNA)
RNA: B1 RNA with U25C, U29G, G31C
DNA 1: CAATCTGAATTCCGGTCTCCC
DNA 2: TGGTGGCTACGACGGGATT
B31: AGUUAUG (DNA:RNA)
RNA: B19 RNA with C27U, A31G
DNA 1: CAATCTGAATTCCGGTCTCCC
DNA 2: TGGTGGCTACGACGGGATT

molecular target: T1, RBFOX1 RRM RbFoxmut (Fox-RRM*); experiment: EMSA; HiTS-Eq, 1 nM pool, 10 min; buffer printed only for the single-RNA assays: 10 mM Tris pH 7.5, 150 mM NaCl, 3.4 mM EDTA, 0.001% NP-40, 30 C; conditions: tags: His6 N-terminal (pET28a); label: 5' 32P
Method in brief: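 Purified RbFox RRM (wild type or mutant) was equilibrated for 10 min in 50 µL with 1 nM of a 5′-radiolabelled pool of RNA with 7 randomized nucleotides, its flanks annealed to DNA oligonucleotides, across increasing protein concentrations. Free RNA was separated by 8% native PAGE, excised, reverse-transcribed, PCR-barcoded and sequenced on an Illumina HiSeq 2500. Relative association constants came from read-count changes of each variant against the control reaction, normalised to the cognate motif.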

Point of comparison: B4, binding signal 0.137 KA relative to UGCAUGU. Against it:
- B1 — lower, 0.101 KA relative to UGCAUGU
- B2 — lower, 0.133 KA relative to UGCAUGU
- B3 — lower, 0.119 KA relative to UGCAUGU
- B5 — higher, 0.163 KA relative to UGCAUGU
- B6 — higher, 0.692 KA relative to UGCAUGU
- B7 — higher, 0.138 KA relative to UGCAUGU
- B8 — higher, 0.155 KA relative to UGCAUGU
- B9 — higher, 0.24 KA relative to UGCAUGU
- B10 — higher, 0.146 KA relative to UGCAUGU
- B11 — higher, 0.935 KA relative to UGCAUGU
- B12 — higher, 0.233 KA relative to UGCAUGU
- B13 — higher, 0.565 KA relative to UGCAUGU
- B14 — lower, 0.0927 KA relative to UGCAUGU
- B15 — lower, 0.1 KA relative to UGCAUGU
- B16 — lower, 0.114 KA relative to UGCAUGU
- B17 — lower, 0.0927 KA relative to UGCAUGU
- B18 — lower, 0.0785 KA relative to UGCAUGU
- B19 — higher, 0.14 KA relative to UGCAUGU
- B20 — higher, 0.144 KA relative to UGCAUGU
- B21 — lower, 0.117 KA relative to UGCAUGU
- B22 — higher, 0.441 KA relative to UGCAUGU
- B23 — higher, 0.289 KA relative to UGCAUGU
- B24 — higher, 0.368 KA relative to UGCAUGU
- B25 — higher, 0.194 KA relative to UGCAUGU
- B26 — higher, 0.201 KA relative to UGCAUGU
- B27 — higher, 0.163 KA relative to UGCAUGU
- B28 — higher, 0.153 KA relative to UGCAUGU
- B29 — lower, 0.0542 KA relative to UGCAUGU
- B30 — lower, 0.102 KA relative to UGCAUGU
- B31 — higher, 0.28 KA relative to UGCAUGU
